In PubChem BioAssay AID1159580 (chemical genetic matrix, 2015):
The whole screen tested about 5,500 compounds, of which about 2,000 (36%) were called active. Not shown: some 18% with an inconclusive outcome. Rule as the data show it: active = normalized growth mostly below about 0.91 (no sharp cut-off); inconclusive = no clear call, values can overlap the other calls; inactive = mostly above about 0.92. The list shows a part of the results.

Experiment: chemical genetic growth profiling, strain panel (AID 1159580);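 also: tested at 20 µM; growth read once vehicle control cultures reached saturation at 30 °C; 1 = growth at the plate median or of vehicle wells; lower values mean less growth of the strain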
Conditions: growth OD

Measured: normalized growth

COC1=CC23CCCN2CCc2cc4c(cc2C3C1O)OCO4 (centres undefined)
inactive: S. cerevisiae deletion strains, locus YJL187C, strain SWE1, hits give low values 1.02 | S. cerevisiae deletion strains, locus YJR043C, strain POL32, hits give low values 0.999 | S. cerevisiae deletion strains, locus YJR066W, strain TOR1, hits give low values 0.92 | S. cerevisiae deletion strains, locus YJR075W, strain HOC1, hits give low values 1.01 | S. cerevisiae deletion strains, locus YKL009W, strain mrt4, hits give low values 1.01 | S. cerevisiae deletion strains, locus YKL068W, hits give low values 1 | S. cerevisiae deletion strains, locus YKL085W, strain MDH1 (second series), hits give low values 1.01 | S. cerevisiae deletion strains, locus YKL085W, strain MDH1, hits give low values 1.01 | S. cerevisiae deletion strains, locus YKL160W, strain elf1, hits give low values 1.02 | S. cerevisiae deletion strains, locus YKL190W, strain CNB1, hits give low values 1 | S. cerevisiae deletion strains, locus YKR001C, strain vps1, hits give low values 1.01 | S. cerevisiae deletion strains, locus YKR026C, strain gcn3, hits give low values 1.02 | S. cerevisiae deletion strains, locus YKR091W, strain srl3, hits give low values 1.02 | S. cerevisiae deletion strains, locus YLL001W, strain dnm1, hits give low values 1.02 | S. cerevisiae deletion strains, locus YLL026W, hits give low values 1.02 | S. cerevisiae deletion strains, locus YLL041C, strain sdh2, hits give low values 1.02 | S. cerevisiae deletion strains, locus YLR027C, strain aat2, hits give low values 1.01 | S. cerevisiae deletion strains, locus YLR039C, strain RIC1, hits give low values 1.04 | S. cerevisiae deletion strains, locus YLR058C, strain SHM2, hits give low values 1 | S. cerevisiae deletion strains, locus YLR102C, strain apc9, hits give low values 1 | S. cerevisiae deletion strains, locus YLR113W, strain HOG1, hits give low values 0.959 | S. cerevisiae deletion strains, locus YLR221C, strain rsa3, hits give low values 1.03 | S. cerevisiae deletion strains, locus YLR258W, strain gsy2, hits give low values 1.02 | S. cerevisiae deletion strains, locus YLR262C, strain YPT6 (second series), hits give low values 1.04 | S. cerevisiae deletion strains, locus YLR262C, strain YPT6, hits give low values 1.04 | S. cerevisiae deletion strains, locus YLR268W, strain sec22, hits give low values 1.02 | S. cerevisiae deletion strains, locus YLR320W, strain mms22, hits give low values 1.05 | S. cerevisiae deletion strains, locus YLR330W, strain CHS5, hits give low values 1 | S. cerevisiae deletion strains, locus YLR342W, strain FKS1 (second series), hits give low values 0.997 | S. cerevisiae deletion strains, locus YLR342W, strain FKS1, hits give low values 1.02 | S. cerevisiae deletion strains, locus YLR357W, strain rsc2, hits give low values 1.06 | S. cerevisiae deletion strains, locus YLR370C, strain arc18, hits give low values 1.03 | S. cerevisiae deletion strains, locus YLR371W, strain rom2, hits give low values 1.01 | S. cerevisiae deletion strains, locus YLR384C, strain iki3, hits give low values 1.02 | S. cerevisiae deletion strains, locus YLR418C, strain cdc73, hits give low values 0.992 | S. cerevisiae deletion strains, locus YML016C, strain PPZ1, hits give low values 1 | S. cerevisiae deletion strains, locus YML032C, strain rad52, hits give low values 0.98 | S. cerevisiae deletion strains, locus YML120C, strain ndi1, hits give low values 1.02 | S. cerevisiae deletion strains, locus YML124C, strain tub3, hits give low values 1 | S. cerevisiae deletion strains, locus YMR058W, strain fet3, hits give low values 1.03 | S. cerevisiae deletion strains, locus YMR078C, strain ctf18, hits give low values 1.01 | S. cerevisiae deletion strains, locus YMR125W, strain sto1, hits give low values 1.04 | S. cerevisiae deletion strains, locus YMR129W, hits give low values 1.02 | S. cerevisiae deletion strains, locus YMR205C, strain PFK2, hits give low values 1.05 | S. cerevisiae deletion strains, locus YMR223W, strain ubp8, hits give low values 1.01 | S. cerevisiae deletion strains, locus YMR231W, strain pep5, hits give low values 1.02 | S. cerevisiae deletion strains, locus YMR307W, strain GAS1, hits give low values 0.984 | S. cerevisiae deletion strains, locus YNL067W, strain RPL9B, hits give low values 0.99 | S. cerevisiae deletion strains, locus YNL071W, strain lat1, hits give low values 1.02 | S. cerevisiae deletion strains, locus YNL183C, strain NPR1, hits give low values 0.926 | S. cerevisiae deletion strains, locus YNL209W, strain ssb2, hits give low values 1.02 | S. cerevisiae deletion strains, locus YNL233W, strain BNI4, hits give low values 0.989 | S. cerevisiae deletion strains, locus YNL248C, strain rpa49, hits give low values 1.04 | S. cerevisiae deletion strains, locus YNL250W, strain rad50, hits give low values 1.01 | S. cerevisiae deletion strains, locus YNL271C, strain bni1, hits give low values 1.01 | S. cerevisiae deletion strains, locus YNL298W, strain CLA4, hits give low values 1.01 | S. cerevisiae deletion strains, locus YNL307C, strain MCK1, hits give low values 1.01 | S. cerevisiae deletion strains, locus YNL322C, strain KRE1 (second series), hits give low values 1.02 | S. cerevisiae deletion strains, locus YNR049C, strain mso1, hits give low values 1.05 | S. cerevisiae deletion strains, locus YNR052C, strain pop2, hits give low values 1 | S. cerevisiae deletion strains, locus YOL012C, strain htz1 0.879 | S. cerevisiae deletion strains, locus YOL147C, strain pex11, hits give low values 1.01 | S. cerevisiae deletion strains, locus YOR001W, strain rrp6, hits give low values 1.04 | S. cerevisiae deletion strains, locus YOR061W, strain CKA2, hits give low values 1.01 | S. cerevisiae deletion strains, locus YOR069W, strain VPS5, hits give low values 1.01 | S. cerevisiae deletion strains, locus YOR070C, strain gyp1, hits give low values 1.02 | S. cerevisiae deletion strains, locus YOR080W, strain dia2, hits give low values 1.03 | S. cerevisiae deletion strains, locus YOR083W, strain WHI5, hits give low values 1.03 | S. cerevisiae deletion strains, locus YOR106W, strain vam3, hits give low values 1.03 | S. cerevisiae deletion strains, locus YOR136W, strain idh2, hits give low values 1.01 | S. cerevisiae deletion strains, locus YOR144C, strain elg1, hits give low values 1.01 | S. cerevisiae deletion strains, locus YOR184W, strain ser1, hits give low values 0.999 | S. cerevisiae deletion strains, locus YOR231W, strain MKK1, hits give low values 0.972 | S. cerevisiae deletion strains, locus YOR265W, strain rbl2, hits give low values 1.05 | S. cerevisiae deletion strains, locus YOR270C, strain vph1, hits give low values 1.09 | S. cerevisiae deletion strains, locus YOR290C, strain snf2, hits give low values 1 | S. cerevisiae deletion strains, locus YOR316C, strain cot1, hits give low values 1.01 | S. cerevisiae deletion strains, locus YPL051W, strain arl3, hits give low values 1.02 | S. cerevisiae deletion strains, locus YPL055C, strain LGE1, hits give low values 0.999 | S. cerevisiae deletion strains, locus YPL078C, strain atp4, hits give low values 1.03 | S. cerevisiae deletion strains, locus YPL106C, strain sse1, hits give low values 1.03 | S. cerevisiae deletion strains, locus YPL240C, strain hsp82, hits give low values 1.02 | S. cerevisiae deletion strains, locus YPL256C, strain CLN2, hits give low values 0.949 | S. cerevisiae deletion strains, locus YPR119W, strain clb2, hits give low values 1 | S. cerevisiae deletion strains, locus YPR141C, strain kar3, hits give low values 1.01 | S. cerevisiae deletion strains, locus YPR163C, strain tif3, hits give low values 1.01 | S. cerevisiae deletion strains, locus YPR167C, strain met16, hits give low values 0.998 | S. cerevisiae deletion strains, strain wtn01, hits give low values 1.02 | S. cerevisiae strains, strain wild type, hits give low values 1
